Shown are actives, neighbours in structure and some others; about 3.5% of the full set was active somewhere.
UGM FP inh = M. tuberculosis UGM enzyme inhibitors, primary screen, biochemical, fluorescence polarization, single point; actives 0.06% (n = 320,000); purified UGM, fluorescence polarization probe displacement; AID 504406, 2011; UDP-galactopyranose mutase (Mycobacterium tuberculosis (strain ATCC 25618 / H37Rv)), …; inhibition, % at 10 µM; in the data active = inhibition above about 10%, passing the limit was not always enough
Mtb bLac sens = beta-lactam sensitization of Mtb H37Rv, H37Rv. M. tuberculosis H37Rv growth with meropenem, percent inhibition. inhibition, % at 25 µM. actives 0.27% (n = 330,000). AID 434955, 2010; call rule not given here;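 note: growth measured after seven days incubation then overnight dye step; 0% = bacteria only wells and 100% = bacteria with antibiotic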
Rv3671c protease = Rv3671c serine protease inhibitors, primary screen, biochemical, fluorescence polarization, M. tuberculosis H37Rv; actives 0.048% (n = 320,000); inhibition, % at 5.96 µM; AID 2606, 2010; in the data active = inhibition above about 38%;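 note: extracellular domain of Rv3671c used as enzyme; 0% = enzyme with DMSO and 100% = no enzyme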
GDH-TPI inh = GDH-TPI coupling enzyme inhibitors, primary screen, artefact control for M. tuberculosis FBA inhibitor project, biochemical, absorbance, full deck; AID 588335, 2011; inhibition, % at 4.8 µM; GDH-TPI coupled enzyme counterscreen, NADH absorbance; actives 1.2% (n = 360,000); in the data active = inhibition above about 30%;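 note: 0% = DMSO wells and 100% = wells lacking the enzyme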
Mtb FBA inh = Mtb FBA enzyme inhibitors, primary screen, biochemical, fluorescence, strain H37Rv; purified M. tuberculosis FBA, fluorescence read-out; Fructose-bisphosphate aldolase (Mycobacterium tuberculosis (strain ATCC 25618 / H37Rv)), …; actives 2.3% (n = 360,000); inhibition, % at 1 µM; in the data active = inhibition above about 27%;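 note: 0% = vehicle and 100% = reference inhibitor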
Target sequence (P9WQA3 whole entry, looked up): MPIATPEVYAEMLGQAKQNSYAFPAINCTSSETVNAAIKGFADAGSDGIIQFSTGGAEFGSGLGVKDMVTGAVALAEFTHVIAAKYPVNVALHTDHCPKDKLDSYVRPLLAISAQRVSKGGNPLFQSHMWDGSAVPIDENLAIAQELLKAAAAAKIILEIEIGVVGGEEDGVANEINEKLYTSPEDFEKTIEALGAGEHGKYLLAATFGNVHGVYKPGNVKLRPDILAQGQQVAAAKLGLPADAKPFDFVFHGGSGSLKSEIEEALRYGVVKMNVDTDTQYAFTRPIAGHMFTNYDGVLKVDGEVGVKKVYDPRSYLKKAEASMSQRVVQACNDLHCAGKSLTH
* marks the source's active call; other numbers are inactive results; ? = inconclusive; · = no result shown; + = active, no number.

SMILES	UGM FP inh	Mtb bLac sens	Rv3671c protease	GDH-TPI inh	Mtb FBA inh
NC(=S)N/N=C/c1cccc(Br)c1	-2	92	6	10	-3
COc1ccc(-c2cc(-c3ccccc3)nc(=O)[nH]2)cc1	4	-4	1	14	+
COCCn1c(N)c(N(Cc2ccccc2)C(=O)C2=COCCO2)c(=O)[nH]c1=O	1	-3	2	9	5
COc1ccc(OC)c(C=Nc2ccccc2-c2nc3ccccc3[nH]2)c1	-4	-3	2	17	+
CCOc1cc(C=NN2CCCCCC2)ccc1O	·	·	·	13	-3
CCC1CCCCN1S(=O)(=O)c1ccc(C(=O)Nc2nnc(-c3cccs3)o2)cc1 (configuration not stated)	4	2	-7	68*	2
COc1ccc(/C=N/NC(=O)c2ccccc2O)cc1CN1CCOCC1	1	6	9	40*	5
Cc1nc(Cl)cc(N/N=C/c2ccc(O)cc2)n1	0	-1	0	35*	-1
Cc1cc(C)cc(N(C(=O)c2cccs2)C2C=CS(=O)(=O)C2)c1 (configuration not stated)	-2	0	-1	0	1
Cc1nc2c(C#N)cnn2c2c1CCN2CC1CCCO1 (configuration not stated)	-4	-2	1	20	21
O=C(NCCS(=O)(=O)NCC1CCCO1)c1ccccc1 (configuration not stated)	1	-1	7	4	4
COc1ncc(-c2cccc3nccn23)c(OC)n1	·	·	·	6	23
CN(C)CCCNc1oc(-c2ccccc2)nc1C#N	0	26	-6	6	131*
O=C(NC1CCCCC1)c1cccc2c1C(=O)c1ccc(N3CCC(Cc4ccccc4)CC3)cc1S2(=O)=O	19*	1	-23	14	1
COc1ccc(Cl)cc1N(CC(=O)Nc1ccccc1C(=O)N1CCOCC1)S(C)(=O)=O	1	-15	-1	6	-1
CCCSc1nc(=S)n(Cc2ccccc2)c(C)c1C(C)=O	4	-1	1	10	-2
Cc1ccnc(N2C(=O)c3cccc4c([N+](=O)[O-])ccc(c34)C2=O)c1	-1	101	-1	33*	5
COC(CNC(=O)c1cccnc1)OC	-1	-5	10	-3	4
COc1ccc(C2C=C(c3ccccc3)Nc3nc(NC(C)=O)nn32)cc1 (configuration not stated)	0	-3	1	·	·
O=C(NN=Cc1ccc(N(CCCl)CCCl)cc1Cl)c1cccnc1	·	·	·	72*	8
CC(=O)Nc1ccc(/C=C/c2ccc3cccc([N+](=O)[O-])c3n2)cc1	-2	-3	-14	40*	-2
Cc1cccc(N2CCN(C(=O)COc3ccc4ccc(=O)oc4c3)CC2)c1C	2	68	-6	-6	1
CN1C(=O)S/C(=C/c2cccnc2)C1=O	-1	6	-8	32*	-5
O=C(O)c1cccnc1SCc1cccc(Cl)c1	-1	3	-8	0	-2
COc1ccc(C(=O)N/C(=C\c2cn(C)c3ccccc23)C(=O)N2CCN(C)CC2)cc1	2	-1	-8	43*	-1
SMILES	UGM FP inh	Mtb bLac sens	Rv3671c protease	GDH-TPI inh	Mtb FBA inh
O=Cc1ccc(C(=O)OCC(=O)NCCC2=CCCCC2)cc1	1	0	2	2	-2
Cc1cc(C)c(OCC(=O)OCC(=O)NC2CCC(C)CC2)c(C)c1 (configuration not stated)	0	-3	2	4	0
Cc1ccc(NC(=O)C2CCCN(S(=O)(=O)c3c(C)noc3/C=C/N(C)C)C2)cc1F (configuration not stated)	3	7	-45	40*	0
Cc1c(C)c2ccc(O)c(CN3CCCC3)c2oc1=O	0	-1	0	12	+
O=C(NCCNc1ccnc2cc(Cl)ccc12)c1ccccc1F	0	0	2	43*	6
Cc1oc2c(CN3CCCC(C)C3)c(O)ccc2c(=O)c1-c1ccccc1 (configuration not stated)	1	?	0	28	136*
CC1OC23CCCCC2C(C#N)(C(=N)O3)C1(C#N)C#N (configuration not stated)	1	-2	-2	3	22
Cc1ccsc1/C=N/NC(=O)c1ccco1	0	-1	-8	33*	-1
CCN(C(=O)COC(=O)c1ccc(O)cc1)c1cccc2ccccc12	3	1	4	1	0
CCCCCc1nc2c(=O)n(C)c3ccccc3c2o1	-1	1	-2	3	-5
C/C(=N\NC(=O)CNC(=O)c1cccs1)c1ccc(Cl)c(Cl)c1	1	4	-7	3	-2
COc1ccc(C=CC(=O)c2ccc(OC)c(OC)c2)cc1O	·	·	·	40*	3
CCCOc1cccc(C(=O)Nc2cccc(NC(=O)c3ccco3)c2)c1	2	21	-68	6	-2
CN(C1CCCCC1)S(=O)(=O)c1ccc2[nH]c(=O)oc2c1	-3	0	6	1	3
Cc1ccc(/C=N/NC(=O)c2cc(-c3ccc(C)o3)[nH]n2)cc1	5	0	-8	5	-2
CCOc1ccc(C(=O)Nc2nnc(SCC(=O)NCC3CCCO3)s2)cc1 (configuration not stated)	1	3	-6	38*	1
COCc1cc(C)nc(OCC(=O)N/N=C/c2ccccc2O)c1C#N	1	6	-2	18	2
Cc1ccc(N=Cc2c(O)n(C)c(=O)n(C)c2=O)cc1	0	2	-11	35*	-2
CCn1c(=NC(=O)c2ccc(N3C(=O)CCC3=O)cc2)sc2c(OC)ccc(OC)c21	1	1	-30	37*	1
O=Cc1c(NC2CCCCC2)c2ccccc2[nH]c1=O	-3	-5	0	12	5
CCCN1CCN(CCCNC(=O)c2cc3c(s2)-c2c(C)cccc2OC3)CC1	-1	3	-9	21	+
O=C(NCC1CCCO1)c1cc(-c2ccco2)nc2ccccc12 (configuration not stated)	0	0	2	28	183*
Cc1cc(C(=O)OCCO)c(C#N)c(N)n1	-1	-6	-8	12	143*
O=c1c(-c2ccc(O)cc2)coc2cc(O)ccc12	2	1	-2	15	24
CC(C)c1ccc(C2c3[nH]c4ccccc4c3C[C@H]3C(=O)N(c4ccccc4C(=O)N4CCC[C@H]4C(=O)O)C(=O)N23)cc1 (some centres not stated)	-1	4	-7	-2	5
O=C(NCCS(=O)(=O)N1CCN(Cc2ccccc2)CC1)c1ccc(F)cc1	0	-3	4	-5	-1
